# Screening data as filed in PubChem BioAssay.
# D3 ag: D3 dopamine receptor (human) agonism. 410,000 tested, 0.58% active. max activation, %. AID 652048. D3R DiscoveRx beta-arrestin cells, luminescence, 90 min; in the data active means max activation above about 30%; further: 0% is about no effect
#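 Agonist mode: compounds and dopamine controls were applied to plated cells for 90 min at 37 degrees C after an overnight attachment at 1500 cells/well. Luminescent read-out followed 30 - 60 minutes at room temperature with DiscoveRx detection reagent.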
# D1 antagonist: blocks dopamine activation of the human D1 receptor; P21728; HEK293 TREx D1 cells, calcium flux, dopamine EC80; stronger effect = lower value; activity change, negative = inhibition, % at 10 µM; 360,000 tested, 3.2% active; AID 504652; in the data active means activity change below about -30%; further: on the % scale 0 is the no-effect control and ±100 the full control effect
# Target sequence (P21728 whole entry, looked up): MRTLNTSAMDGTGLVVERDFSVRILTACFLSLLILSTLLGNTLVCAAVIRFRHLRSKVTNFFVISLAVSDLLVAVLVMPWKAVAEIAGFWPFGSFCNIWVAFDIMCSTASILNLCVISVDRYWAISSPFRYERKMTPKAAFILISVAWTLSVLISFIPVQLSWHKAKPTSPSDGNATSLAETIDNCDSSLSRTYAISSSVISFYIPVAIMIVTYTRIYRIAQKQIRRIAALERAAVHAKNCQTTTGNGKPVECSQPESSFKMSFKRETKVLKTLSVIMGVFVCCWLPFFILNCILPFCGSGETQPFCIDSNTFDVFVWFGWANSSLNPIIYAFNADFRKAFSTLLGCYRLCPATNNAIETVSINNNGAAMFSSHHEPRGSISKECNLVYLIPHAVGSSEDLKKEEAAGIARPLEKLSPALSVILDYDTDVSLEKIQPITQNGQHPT
#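 After overnight tetracycline induction at 30 C, force-coupled D1 HEK293 cells took up a no-wash calcium dye at room temperature. Compounds were added and monitored 180 s, and the response to EC80 dopamine was then recorded.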
# D3 antag: blocks the human D3 dopamine receptor; P35462; D3R cells, DiscoveRx beta-arrestin luminescence, antagonist mode; stronger effect = lower value; max response, negative = inhibition, %; 360,000 tested, 2.5% active; AID 652054; in the data active means max response below about -50%; further: on the % scale 0 is the no-effect control and ±100 the full control effect
#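 Cells plated overnight at 1500 cells/well, then exposed to library compounds with dopamine controls for 90 minutes at 37 degrees C. DiscoveRx reagent added for 30–60 minutes at room temperature; luminescence read, quantitative HTS format.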
# D1 agonist: human D1 receptor agonism | P21728 | HEK293 T-REx D1 cells, calcium flux, agonist mode | activation, % at 2 µM | 360,000 tested, 1% active; in the data active means activation above about 30%; further: 0% is about no effect
#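 Tetracycline-induced HEK293 TREx D1 cells, force-coupled to calcium signalling, were dye-loaded with a no-wash calcium kit. Compound was pin-added after a 10 s baseline. Fluorescence was read kinetically at 1 cycle/s for 180 s, with calcium rises flagged as agonism.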
# D1 potentiator: potentiators of human D1 dopamine receptor; potentiation, % at 10 µM; P21728; HEK293 TREx D1 cells, calcium flux, dopamine EC20 potentiation; AID 504651; 360,000 tested, 0.036% active; in the data active means potentiation above about 30%; further: 0% is about no effect
# * = called active by the depositor; ? = inconclusive; nt = not tested or not shown; ! = not active in a repeat. Hits are enriched below; roughly 6% of the tested compounds scored in any of these assays.
SMILES,D3 ag,D1 antagonist,D3 antag,D1 agonist,D1 potentiator
NCCNC(=O)c1ccc(Cl)cn1,4,nt,nt,nt,nt
O=C(/C=C\c1ccccc1)NCC(=O)N/N=C/c1ccc(O)cc1O,-3,6,-2,2,-2
OC(COc1ccc(OCC(O)CN2CCCCC2)cc1)CN1CCCCC1 (configuration not stated),-4,-1,-1,6,4
CC[n+]1ccc(/C=C/c2c[nH]c3ccccc23)cc1,0,10,0,64*,-2
CCOC(=O)c1c(C)n(C)c2ccc(OC)c(NC(=O)CCN3CCC(Cc4ccccc4)CC3)c12,-21,-36*,-120*,9,-4
CCc1ccc(NC(=O)Cn2c(=O)c3cccn3c3ccccc32)cc1,-1,1,-18,5,-2
CCOC(=O)c1cc(C#N)c(NCc2ccccc2)nc1C,-5,-43*,-18,5,-6
CCCn1c(/C=C/c2ccccc2)nc2ccccc21,31*!,-35*!,22,1,-7
COc1ccc(CNS(=O)(=O)c2cnc(N)nc2)c(OC)c1,13,-6,nt,2,-5
O=C(CSc1cn(CC(=O)N2CCCC2)c2ccccc12)Nc1ccccc1C(F)(F)F,10,-44*,nt,0,-7
CCOC(=O)C1CCCN(S(=O)(=O)c2ccc3[nH]c(=O)oc3c2)C1 (configuration not stated),-5,-41*,nt,1,0
COc1ccccc1C(=O)COC(=O)C(NC(=O)Cc1ccccc1)C(C)C (configuration not stated),-5,nt,2,nt,nt
O=C1CCSC2(C(=O)N(Cc3ccc(F)cc3)c3ccccc32)N1c1ccc(F)c(F)c1 (configuration not stated),5,4,nt,1,-2
CCNC(C(=O)c1c[nH]c2c(CC)cccc12)c1ccccc1 (configuration not stated),-15,-11,-14,63*,-6
CCN(CC)CCNC(=O)c1ccc(NC(=O)c2cccc(S(=O)(=O)Nc3ccc(C)cc3)c2)cc1,-3,-77*,-4,1,-19
NC(=O)CC(NC(=O)c1ccccc1)c1ccc(N2CCC(Br)CC2)c([N+](=O)[O-])c1 (configuration not stated),13,-1,0,1,0
Cn1c2ccc(F)cc2c2nnc(SCC(=O)Nc3cccc(O)c3)nc21,34*,-3,6,5,0
CCC(=O)c1ccccc1OCCCn1cncn1,-3,-31*,-3,1,-8
Cc1ccc(S(=O)(=O)Nc2cc(Cl)c3oc4c(c3c2)C(=O)CC(C)(C)C4)cc1,1,6,nt,3,-1
CCCn1cc(S(=O)(=O)c2cccc(Cl)c2)c(=O)c2cc(F)c(N3CCN(CC)CC3)cc21,63*,0,nt,11,-3
COc1ccc(CNC(=O)c2ccc3c(c2)CCN3S(=O)(=O)c2ccc(Cl)cc2)cc1,8,-5,nt,5,0
COc1cccc2c1OCC(CN1CCN(CCC(C)C)C(CCO)C1)=C2 (configuration not stated),-11,-30*,-4,3,6
Cc1cc(C)cc(NC(=O)c2cc(S(=O)(=O)N3CCCCC3)c[nH]2)c1,4,-8,nt,1,-1
COC(=O)c1cc2oc3ccccc3c2n1CC(=O)Nc1cccc(SC)c1,-11,-8,nt,4,-4
CC(=O)N1CCc2cc(S(=O)(=O)NC(CC(C)C)C(=O)NCCc3ccccc3)ccc21 (configuration not stated),6,14,nt,-1,-1
SMILES,D3 ag,D1 antagonist,D3 antag,D1 agonist,D1 potentiator
O=C(O)c1cc(Cl)c2ccccc2c1O,-3,6,?,2,-1
CC(=O)c1cccc(NC(=O)c2cc(-c3cccs3)on2)c1,-20,-1,0,5,-9
COc1ccc(OC)c(NC(=O)CN2C(=O)CC(C)Sc3ccccc32)c1 (configuration not stated),5,3,nt,3,0
Cc1c(NC(=O)COC(=O)C2CC3C=CC2C3)c(=O)n(-c2ccccc2)n1C (configuration not stated),-6,8,-76*,0,-3
COc1ccc(NS(=O)(=O)c2c(C)n(C)c(=O)n(C)c2=O)cc1OC,2,-31*,2,0,0
COC(=O)/C(=C\C=C\c1ccccc1)NC(=O)c1ccccc1,-4,-30*,-14,0,-5
Cc1ccc(OCC(O)CNC2CCCC2)c(C)c1 (configuration not stated),-2,-22,11,11,-7
Cc1cccc(C(=O)Nc2ccc(N3CCC(CCN4CCOCC4)CC3)c(C(=O)O)c2)c1,9,9,nt,3,-6
CCOC(=O)c1ccc(NC(=O)c2oc(=O)c3ccccc3c2-c2ccccc2)cc1,1,-48*,nt,5,0
CC(=O)c1ccc(S(=O)(=O)NCCCC(=O)N(C)Cc2ccc3c(c2)OCO3)cc1,-8,-57*,1,7,-9
C=CCN(CC=C)CCOc1ccc(C)cc1[N+](=O)[O-],-9,-18,-96*,1,-3
O=C(NNC(=O)c1ccc2c(=O)n3c(nc2c1)CCC3)c1ccc(Cl)cc1,-4,-14,0,3,-1
O=C(NCc1ccc(OC(F)(F)F)cc1)c1cccc2c1C(=O)c1ccc(N3CCCC3)cc1S2(=O)=O,-13,nt,-51*,nt,nt
CC1CCCC(NC(=O)CN2CCN(S(=O)(=O)c3cccs3)CC2)C1C (configuration not stated),10,-42*,-20,2,-11
CCOc1cc(C)c(S(=O)(=O)NC2CCCCC2)cc1C,-16,-33*,-12,18,-5
CCOC(=O)N1CCN(C(=O)CN(Cc2ccc(Cl)cc2)S(=O)(=O)c2ccccc2)CC1,2,-39*,19,3,-1
CC(C#Cc1ccc2c(c1)COc1c3ccccc3nn1-2)OC(C)(C)C (configuration not stated),52*,1,82,2,-2
CN(C)CCCCOc1ccccc1-c1ccccc1,-53,-26,-77*,6,-11
CC(c1ccccc1)N1C(=O)c2ccc(C(=O)Nc3ccc(Br)cc3C(=O)O)cc2C1=O (configuration not stated),15,-12,43,2,-4
Cc1nn(CCC(=O)NNC(=S)NCC(C)C)c(C)c1Br,-53,nt,-104*,-1,-1
CC(=O)N1CCCc2cc(S(=O)(=O)N3CCC(C(=O)Nc4cccc(Cl)c4C)CC3)ccc21,4,-12,nt,-1,-6
COc1ccc2sc(-c3ccc(N(C)C)cc3)c(C#CCCO)c2c1,32*,nt,122,5,0
Cc1ccc(C)c(NC(=O)C(=O)NCCc2csc(-c3cccc(F)c3)n2)c1,4,3,nt,1,5
